Laboratory results: the supplement of paper PMC3414501
Structures can show the parent of a compound that is named as a salt.

Experiments:
[1] = tested on: S. cerevisiae SK1 pCDA2-eGFP (USY613), sporulating; experiment: CDA2-GFP sporulation assay sensitivity score (z-score vs DMSO controls); higher = stronger inhibition of sporulation, active = hit call of the paper;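 further: active if sensitivity score above 5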
[2] = tested on: S. cerevisiae NKY1551 his4x/his4B, sporulating; experiment: HIS4 meiotic recombination assay sensitivity score (z-score vs DMSO controls); higher = stronger inhibition of sporulation/recombination, active = hit call of the paper;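 further: active if sensitivity score above 5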
[3] = tested on: S. cerevisiae AD1-9 (efflux-pump deficient), vegetative growth in YPD; experiment: growth sensitivity score (doubling time z-score vs DMSO controls); higher = slower growth, strongly negative scores also mark growth inhibition (complete suppression), active = hit call of the paper
Outline: (§1)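 Saccharomyces cerevisiae strains BY4741 and AD1-9 were seeded in rich medium in microtiter plates at an OD600 of 0.065. Compounds were added at a 1:100 dilution of DMSO stock. Optical density was read every 15 min for 24 hours on a Tecan GENios reader. Average doubling time was the time taken to reach a set generation point divided by generation number, and the growth sensitivity score was (compound mean − DMSO-control mean)/DMSO-control SD, using eight DMSO controls per experiment.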

[4] = tested on: S. cerevisiae BY4741 (wild-type), vegetative growth in YPD; experiment: as above
Outline: as §1

| Structure (SMILES) | CDA2-GFP sporulation assay sensitivity score [1] | HIS4 meiotic recombination assay sensitivity score [2] | growth sensitivity score [3] | growth sensitivity score [4] |
| --- | --- | --- | --- | --- |
| CCc1ccc(CCOc2ccc(CC3SC(=O)NC3=O)cc2)nc1 (stereo not given) [Pioglitazone hydrochloride] (stock concentration (mM, diluted 1:100): 9.1) | 2.87 (inactive) | 0.36 (inactive) | -1.03 (inactive) | -0.08 (inactive) |
| C[C@]12CC[C@@H]3c4ccc(OS(=O)(=O)O)cc4CC[C@H]3[C@@H]1CCC2=O (stock concentration (mM, diluted 1:100): 10) | 4.09 (inactive) | 1.4 (inactive) | 0.01 (inactive) | -0.87 (inactive) |
| Nc1nc(Cl)nc2c1ncn2[C@@H]1O[C@H](CO)[C@@H](O)[C@H]1O [2-Chloroadenosine] (stock concentration (mM, diluted 1:100): 10) | -0.44 (inactive) | -0.54 (inactive) | -1.1 (inactive) | -1.07 (inactive) |
| O=C(O)C[C@H](O)C[C@H](O)/C=C/c1c(C2CC2)nc2ccccc2c1-c1ccc(F)cc1 [Livalo] (stock concentration (mM, diluted 1:100): 5) | 0.3 (inactive) | -3.02 (inactive) | 32.2 (active) | 15.7 (active) |
| COC1=C(OC)C(=O)C(CCCCCCCCCCO)=C(C)C1=O [Idebenone] (stock concentration (mM, diluted 1:100): 10.2) | 0.12 (inactive) | -0.57 (inactive) | – | 15.6 (active) |
| COc1cccc2c1C(=O)c1c(O)c3c(c(O)c1C2=O)C[C@@](O)(C(=O)CO)C[C@@H]3O[C@H]1C[C@H](N)[C@H](O)[C@H](C)O1 [Doxorubicin hydrochloride] (stock concentration (mM, diluted 1:100): 9.4) | 0.3 (inactive) | -0.73 (inactive) | 83.6 (active) | 51 (active) |
| COc1cc2nc(N3CCN(C(=O)C4CCCO4)CC3)nc(N)c2cc1OC (stereo not given) [Terazosin] (stock concentration (mM, diluted 1:100): 9.5) | 3.45 (inactive) | 0.92 (inactive) | -0.95 (inactive) | -0.03 (inactive) |
| O=C(CCCN1CC=C(n2c(=O)[nH]c3ccccc32)CC1)c1ccc(F)cc1 [Droperidol] (stock concentration (mM, diluted 1:100): 10) | 3.12 (inactive) | -0.15 (inactive) | -1.57 (inactive) | -0.99 (inactive) |
| Cc1onc(-c2ccccc2)c1-c1ccc(S(N)(=O)=O)cc1 [Valdecoxib] (stock concentration (mM, diluted 1:100): 10) | -1.13 (inactive) | -1.51 (inactive) | 11 (active) | 0.72 (inactive) |
| CN(C)CCC=C1c2ccccc2COc2ccccc21 [Doxepin] (stock concentration (mM, diluted 1:100): 10) | 18.2 (active) | 3.87 (inactive) | 5.43 (active) | 1.16 (inactive) |
| CN(Cc1cnc2nc(N)nc(N)c2n1)c1ccc(C(=O)N[C@@H](CCC(=O)O)C(=O)O)cc1 [Methotrexate] (stock concentration (mM, diluted 1:100): 14.6) | -2.22 (inactive) | 0.19 (inactive) | -2.15 | -0.16 (inactive) |
| O=c1[nH]c(=O)n(C2CCCO2)cc1F (stereo not given) [Ftorafur] (stock concentration (mM, diluted 1:100): 10) | 0.02 (inactive) | 0.93 (inactive) | -0.92 (inactive) | 0.14 (inactive) |
| CC(C)c1nc(CN(C)C(=O)N[C@H](C(=O)N[C@@H](Cc2ccccc2)C[C@H](O)[C@H](Cc2ccccc2)NC(=O)OCc2cncs2)C(C)C)cs1 [Ritonavir] (stock concentration (mM, diluted 1:100): 10) | -0.68 (inactive) | -1.41 (inactive) | 8.8 (active) | -0.97 (inactive) |
| COc1ccc(CN2CCN(C(c3ccc(F)cc3)c3ccc(F)cc3)CC2)c(OC)c1OC [Lomerizine dihydrochloride] (stock concentration (mM, diluted 1:100): 8.7) | 13.1 (active) | -0.52 (inactive) | – | 2.29 (active) |
| CC(Cc1ccccc1)(NC(=O)CN)c1ccccc1 (stereo not given) [Remacemide] (stock concentration (mM, diluted 1:100): 10) | 2.76 (inactive) | -1.04 (inactive) | 4.61 (active) | -0.78 (inactive) |
| Clc1ccc(CO/N=C(\Cn2ccnc2)c2ccc(Cl)cc2Cl)c(Cl)c1 [Oxiconazole nitrate] (stock concentration (mM, diluted 1:100): 10) | 0.87 (inactive) | -3.02 (inactive) | 47.9 (active) | 66.3 (active) |

| Structure (SMILES) | CDA2-GFP sporulation assay sensitivity score [1] | HIS4 meiotic recombination assay sensitivity score [2] | growth sensitivity score [3] | growth sensitivity score [4] |
| --- | --- | --- | --- | --- |
| CC(C)C[C@H](NC(=O)[C@@H](COC(C)(C)C)NC(=O)[C@H](Cc1ccc(O)cc1)NC(=O)[C@H](CO)NC(=O)[C@H](Cc1c[nH]c2ccccc12)NC(=O)[C@H](Cc1cnc[nH]1)NC(=O)[C@@H]1CCC(=O)N1)C(=O)N[C@@H](CCCNC(=N)N)C(=O)N1CCC[C@H]1C(=O)NNC(N)=O [Goserelin acetate] (stock concentration (mM, diluted 1:100): 9.6) | 0.53 (inactive) | -1.25 (inactive) | 0.11 (inactive) | -0.77 (inactive) |
| CCc1nn(CCCN2CCN(c3cccc(Cl)c3)CC2)c(=O)n1CCOc1ccccc1 [Nefazodone] (stock concentration (mM, diluted 1:100): 9.3) | 5.84 (active) | 3 (inactive) | – | 9.68 (active) |
| CS(=O)(=O)c1ccc(C2=C(c3ccccc3)C(=O)OC2)cc1 [Rofecoxib] (stock concentration (mM, diluted 1:100): 10) | 0.79 (inactive) | -1.67 (inactive) | -0.37 (inactive) | 0.04 (inactive) |
| COc1ccc(CC(C)NCC(O)c2ccc(O)c(NC=O)c2)cc1 (stereo not given) [Formoterol fumarate dihydrate] (stock concentration (mM, diluted 1:100): 7) | 0.41 (inactive) | -1.68 (inactive) | -0.7 (inactive) | -0.1 (inactive) |
| CCC1=C[C@H]2CN(C1)Cc1c([nH]c3ccccc13)[C@@](C(=O)OC)(c1cc3c(cc1OC)N(C)[C@H]1[C@@](O)(C(=O)OC)[C@H](OC(C)=O)[C@]4(CC)C=CCN5CC[C@]31[C@@H]54)C2 [Vinorelbine bitatrate] (stock concentration (mM, diluted 1:100): 7.2) | 1.77 (inactive) | -0.36 (inactive) | -3.29 | -1.83 (inactive) |
| CN(C)CCc1c[nH]c2ccc(Cn3cncn3)cc12 [Rizatriptan benzoate] (stock concentration (mM, diluted 1:100): 10) | -0.91 (inactive) | -0.35 (inactive) | -1.17 (inactive) | -0.18 (inactive) |
| COc1ccccc1N1CCN(CCCNc2cc(=O)n(C)c(=O)n2C)CC1 [Urapidil hydrochloride] (stock concentration (mM, diluted 1:100): 10) | 1.04 (inactive) | -0.7 (inactive) | -0.84 (inactive) | 0.85 (inactive) |
| C[C@H]1[C@H](OC(=O)CCC(=O)O)O[C@@H]2O[C@@]3(C)CC[C@H]4[C@H](C)CC[C@@H]1[C@@]24OO3 [Artesunate] (stock concentration (mM, diluted 1:100): 10) | 0.74 (inactive) | 0.08 (inactive) | 23.2 (active) | 2.81 (active) |
| CN(CCOc1ccc(CC2SC(=O)NC2=O)cc1)c1ccccn1 (stereo not given) [Rosigltazone hydrochloride] (stock concentration (mM, diluted 1:100): 8.2) | -0.4 (inactive) | 2.69 (inactive) | 0.66 (inactive) | 2.48 (active) |
| COCCCC/C(=N\OCCN)c1ccc(C(F)(F)F)cc1 [Fluvoxamine] (stock concentration (mM, diluted 1:100): 7.7) | -1.51 (inactive) | 8.08 (active) | 9.45 (active) | 2.43 (active) |
| O=c1c(O[C@@H]2O[C@H](CO)[C@@H](O)[C@H](O)[C@H]2O)c(-c2ccc(O)c(O)c2)oc2cc(O)cc(O)c12 [Isoquercetrin] (stock concentration (mM, diluted 1:100): 10) | -1.49 (inactive) | -0.48 (inactive) | -0.6 (inactive) | 0.03 (inactive) |
| CCOC(=O)N1CCC(=C2c3ccc(Cl)cc3CCc3cccnc32)CC1 [Loratadine] (stock concentration (mM, diluted 1:100): 10) | 3.83 (inactive) | -1.19 (inactive) | – | 335 (active) |
| CCCCN1CCCC1CNC(=O)c1cc(C#N)c2ccccc2c1OC (stereo not given) [Nafadotride] (stock concentration (mM, diluted 1:100): 10) | 3.66 (inactive) | – | -2.8 | -0.11 (inactive) |
| O=C(NCCO[N+](=O)[O-])c1cccnc1 [Nicorandil] (stock concentration (mM, diluted 1:100): 10) | -0.11 (inactive) | – | -1.47 (inactive) | -2.59 |
| CC(COc1ccccc1Cc1ccccc1)N1CCCCC1 (stereo not given) [Benproperine phosphate] (stock concentration (mM, diluted 1:100): 10) | 0.55 (inactive) | – | 3.29 (active) | 6.41 (active) |
| C[C@]12C=CC(=O)C=C1CC[C@@H]1[C@@H]2[C@@H](O)C[C@@]2(C)[C@H]1CC[C@]2(O)C(=O)COC(=O)CCC(=O)O (stock concentration (mM, diluted 1:100): 10) | -0.32 (inactive) | – | -0.63 (inactive) | -0.61 (inactive) |
